Our source for the growth values is PubChem BioAssay (NCI).

Among the test systems are SR leukemia; RPMI-8226 leukemia; OVCAR-5 ovarian; OVCAR-4 ovarian; SK-OV-3 ovarian; IGROV1 ovarian; OVCAR-3 ovarian; HS 578T breast; T-47D breast; BT-549 breast; MDA-MB-435 melanoma; SW-620 colon; MCF7 breast; HCT-116 colon; HCC-2998 colon; KM12 colon.
What all share (test): NCI-60 one-dose screen, 48 h (100 = growth as untreated, 0 = no growth, -100 = all killed)
Another experiment concerns OVCAR-8 ovarian. The following applies: 10 µM.

Values joined by “and” are separate entries in the source; they are usually repeats but may differ in a detail not shown here. Equal values may be shown once. The panel holds about 83,000 compounds, 20% with a hit somewhere; the sample as a whole holds those more often.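 Plates (96-well) were seeded with cells, treated with compound at one concentration, and incubated for 48 hours before percent growth was determined.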 Values without a mark were called inactive. Active and inactive are the calls of the source. The calls were made as follows: active = growth percent below 10; inactive = the rest.

Take `Cn1c2nc3ccccc3c-2nc2ccccc21`: the growth with SR leukemia (10 µM) is 83.5% and 91.1%; with RPMI-8226 leukemia (10 µM), 94.9% and 96.8%; in the experiment on OVCAR-8 ovarian, 93% and 88.6%; with OVCAR-5 ovarian (10 µM), 103% and 86.9%; in the experiment on OVCAR-4 ovarian (10 µM) it was 89.5% and 80.5%; in the experiment with SK-OV-3 ovarian (10 µM), 91.2% and 90.8%. In addition, the growth is 79.8% and 61.6% with IGROV1 ovarian (10 µM); 99.2% and 93.3% in the experiment with OVCAR-3 ovarian (10 µM); 83.4% and 87.5% in the experiment on HS 578T breast (10 µM); 78.9% and 72% in the experiment with T-47D breast (10 µM); 90.5% and 92.6% in the experiment on BT-549 breast (10 µM); 109% and 125% with MDA-MB-435 melanoma (10 µM). The growth with SW-620 colon (10 µM) is 79% and 90%; in the experiment on MCF7 breast (10 µM), 77.3% and 67.5%; in the experiment with HCT-116 colon (10 µM), 92.7% and 80.9%; with HCC-2998 colon (10 µM), 118% and 102%; with KM12 colon (10 µM), 92.4% and 83.5%.

As for `NCc1c(O)ccc2ccccc12`, the growth in the experiment on SR leukemia (10 µM) was 87.8%; in the experiment on RPMI-8226 leukemia (10 µM) it was 101%; in the experiment with OVCAR-8 ovarian, 103%; with OVCAR-5 ovarian (10 µM), 96.9%; with OVCAR-4 ovarian (10 µM) it was 111%; with SK-OV-3 ovarian (10 µM), 96.9%. Also, the growth with IGROV1 ovarian (10 µM) is 94.7%; in the experiment on OVCAR-3 ovarian (10 µM) it was 99.4%; with HS 578T breast (10 µM), 94.5%; in the experiment on T-47D breast (10 µM), 98.3%; in the experiment on BT-549 breast (10 µM), 101%; in the experiment on MDA-MB-435 melanoma (10 µM), 103%. The growth is 107% with SW-620 colon (10 µM); 95.3% with MCF7 breast (10 µM); 102% with HCT-116 colon (10 µM); 102% in the experiment with HCC-2998 colon (10 µM); 96% in the experiment on KM12 colon (10 µM).

Consider `COc1cccc(C(c2cc3c(cc2O)OCO3)N2CCOCC2)c1OC` (stereo not drawn), for which the growth is 89.5% in the experiment with SR leukemia (10 µM); 105% in the experiment with RPMI-8226 leukemia (10 µM); 99.2% in the experiment on OVCAR-8 ovarian; 104% with OVCAR-5 ovarian (10 µM); 99.5% in the experiment with OVCAR-4 ovarian (10 µM); 101% with SK-OV-3 ovarian (10 µM). Besides, the growth was 101% in the experiment with IGROV1 ovarian (10 µM); 111% with OVCAR-3 ovarian (10 µM); 95.5% with HS 578T breast (10 µM); 97.2% in the experiment on T-47D breast (10 µM); 94.7% in the experiment on BT-549 breast (10 µM); 98% in the experiment on MDA-MB-435 melanoma (10 µM). Further, the growth is 102% in the experiment on SW-620 colon (10 µM); 96.5% in the experiment with MCF7 breast (10 µM); 102% in the experiment on HCT-116 colon (10 µM); 113% with HCC-2998 colon (10 µM); 108% in the experiment with KM12 colon (10 µM).

For `Cc1cc(C)c(N2C(=O)CC(Sc3ccccc3N)C2=O)c(C)c1` (stereo not drawn), the growth was 23.4% in the experiment with SR leukemia (10 µM); 66.3% with RPMI-8226 leukemia (10 µM); 91.1% in the experiment on OVCAR-8 ovarian; 118% in the experiment on OVCAR-5 ovarian (10 µM); 71.4% in the experiment on OVCAR-4 ovarian (10 µM); 71.6% in the experiment with SK-OV-3 ovarian (10 µM). The growth is 92% in the experiment on IGROV1 ovarian (10 µM); 71.1% with OVCAR-3 ovarian (10 µM); 81% in the experiment with HS 578T breast (10 µM); 87.8% in the experiment with T-47D breast (10 µM); 96.2% with BT-549 breast (10 µM); -20.8% (active) with MDA-MB-435 melanoma (10 µM). Moreover, the growth was 55.9% with SW-620 colon (10 µM), 31.7% in the experiment with MCF7 breast (10 µM), 79.2% in the experiment with HCT-116 colon (10 µM) and 50.9% in the experiment on KM12 colon (10 µM).

As for `S=P(N1CC1)(N1CC1)N1CC1`, the growth in the experiment on SR leukemia (10 µM) is 35.4%; in the experiment with SR leukemia (100 µM), 22.6%; in the experiment with RPMI-8226 leukemia (10 µM) it was 99.2% and 136%; in the experiment on RPMI-8226 leukemia (100 µM) it was 51.4%; in the experiment on OVCAR-8 ovarian, 110% and 80.7%; in the experiment with OVCAR-5 ovarian (10 µM) it was 108% and 77.1%. In addition, the growth with OVCAR-5 ovarian (100 µM) is 64.7%; in the experiment on OVCAR-4 ovarian (10 µM) it was 116% and 90.4%; in the experiment on OVCAR-4 ovarian (100 µM), 87.9%; with SK-OV-3 ovarian (10 µM), 110% and 108%; in the experiment on SK-OV-3 ovarian (100 µM), 67.2%; with IGROV1 ovarian (10 µM), 101% and 78.2%. The growth was 70.7% in the experiment on IGROV1 ovarian (100 µM); 118% and 106% in the experiment on OVCAR-3 ovarian (10 µM); 69.8% in the experiment on OVCAR-3 ovarian (100 µM); 113% and 126% in the experiment with HS 578T breast (10 µM); 66% in the experiment on HS 578T breast (100 µM); 103% and 98.1% in the experiment on T-47D breast (10 µM). Moreover, the growth in the experiment on T-47D breast (100 µM) was 53.7%; in the experiment on BT-549 breast (10 µM) it was 102% and 85.8%; in the experiment on BT-549 breast (100 µM), 47.5%; in the experiment with MDA-MB-435 melanoma (10 µM), 105% and 97.2%; in the experiment on MDA-MB-435 melanoma (100 µM) it was 64.8%; in the experiment on SW-620 colon (10 µM) it was 110% and 93.6%. Besides, the growth was 73% with SW-620 colon (100 µM); 69.5% in the experiment on MCF7 breast (10 µM); 29.3% with MCF7 breast (100 µM); 95.9% and 73.8% with HCT-116 colon (10 µM); 51.3% in the experiment with HCT-116 colon (100 µM); 109% with HCC-2998 colon (10 µM). Moreover, the growth in the experiment with HCC-2998 colon (100 µM) was -5.61% (active); in the experiment with KM12 colon (10 µM), 111% and 104%; with KM12 colon (100 µM), 83%.

Regarding `O=Nc1ccc(Nc2ccccc2)cc1`, the growth in the experiment on SR leukemia (10 µM) is 28.2%; in the experiment on RPMI-8226 leukemia (10 µM), 27.1%; with OVCAR-8 ovarian, 66.4%; in the experiment with OVCAR-5 ovarian (10 µM), 103%; in the experiment on OVCAR-4 ovarian (10 µM) it was 57.3%; with SK-OV-3 ovarian (10 µM), 108%. The growth was 102% in the experiment with IGROV1 ovarian (10 µM); 49.4% in the experiment with OVCAR-3 ovarian (10 µM); 111% in the experiment with HS 578T breast (10 µM); 63.2% in the experiment on T-47D breast (10 µM); 78.8% with BT-549 breast (10 µM); 83.6% in the experiment on MDA-MB-435 melanoma (10 µM). In addition, the growth in the experiment on SW-620 colon (10 µM) is 70.1%; in the experiment on MCF7 breast (10 µM), 67.2%; in the experiment on HCT-116 colon (10 µM), 78.4%; with HCC-2998 colon (10 µM) it was 93.8%; with KM12 colon (10 µM) it was 93.3%.

Take `O=C(NC(=S)Nc1ccccn1)c1ccccc1`: the growth with SR leukemia (10 µM) is 112%; with RPMI-8226 leukemia (10 µM), 60.4%; in the experiment on OVCAR-8 ovarian, 103%; with OVCAR-5 ovarian (10 µM) it was 89.1%; in the experiment with OVCAR-4 ovarian (10 µM), 62.7%; with SK-OV-3 ovarian (10 µM), 107%. For the same compound, the growth in the experiment on IGROV1 ovarian (10 µM) is 78.7%; in the experiment on OVCAR-3 ovarian (10 µM), 98%; in the experiment with HS 578T breast (10 µM) it was 88.8%; in the experiment on T-47D breast (10 µM), 59.1%; with BT-549 breast (10 µM) it was 77.1%; with MDA-MB-435 melanoma (10 µM), 105%. The growth is 96.1% in the experiment on SW-620 colon (10 µM), 24.3% in the experiment with MCF7 breast (10 µM), 87.9% with HCT-116 colon (10 µM) and 97% with KM12 colon (10 µM).
